Source: PubChem
Lassa entry: Lassa virus entry inhibition | Potency, µM (doses to about 49.2 µM), for inactives: at the top dose activity change, negative = inhibition, hits mostly inhibitors | Lassa virus pseudotyped entry inhibition, cell-based qHTS | actives 4.1% (n = 18,000) | AID 720533
MARV entry inh: blocks Marburg virus binding or cell entry; Potency, µM (titrated, usually from 49.2 µM), for the others: at the top dose activity change, negative = inhibition, hits mostly inhibitors; AID 720532; actives 6.5% (n = 18,000); Marburg virus pseudotype entry/binding inhibition, cell-based
Active calls of the source: *; ? = inconclusive; / = no result shown; ! = not active in a repeat; [ ] = dose if it differs, or a comment. Only some compounds are listed: those with a hit (about 8% of all), similar ones and a draw of the others. Calls follow the shape of the full dose curve; tested in HEK293 cells. % is scaled to controls: 0 for no effect and ±100 for the full control effect; potency is read from the fitted curve at half-maximal effect.

SMILES	Lassa entry	MARV entry inh
COc1c(C)c2c(c(O)c1C/C=C(\C)CCC(=O)OCCN1CCOCC1)C(=O)OC2	1.12µM*	1.12µM*
CCOC(=O)C1(C)Oc2ccccc2C(c2ccc(OC)cc2)=C1C(=O)OC (configuration not stated)	-29.8%	-13.3%
Nc1nc(Cl)nc2c1ncn2[C@@H]1O[C@H](CO)[C@@H](O)[C@@H]1F	?	2.51µM*
Cc1cccc(CNc2nc(-c3ccccc3CN(C)C)nc3ccccc23)c1	?	11.2µM*
CC(=O)OCC(=O)[C@H]1CC[C@H]2[C@@H]3CC[C@H]4C[C@H](O)CC[C@]4(C)[C@H]3C(=O)C[C@]12C	-3.4%[17.8 µM]	1.4%[17.8 µM]
C[C@]12CCC3C(CC[C@]4(O)C[C@@H](O)CC[C@]34C=O)[C@@]1(O)CC[C@@H]2C1=CC(=O)OC1 (some centres not stated)	1µM*	?
CC(C)C[C@H](NC(=O)[C@H](Cc1ccccc1)NC(=O)CNC(=O)[C@@H](NC(=O)[C@@H](N)Cc1ccc(O)cc1)[C@H](C)O)C(=O)N[C@H](C(=O)O)[C@H](C)O	2.2%	23.4%
COc1cc2c(cc1O)C[C@H]1c3c(cc(O)c(OC)c3-2)CCN1C	15.1%[17.8 µM]	20.3%[17.8 µM]
Oc1ccc(/C=C\c2cc(O)cc(O)c2)cc1	10µM*	11.2µM*
O=C(O)c1cc(O)c2c(c1)C(=O)c1cccc(O)c1C2=O	-1.8%	12.6µM*
CC(C)(C)OC(=O)N1CCC(C(=O)Nc2ccc(C(=O)N3CCOCC3)cc2)CC1	13.5%	27.6%
COP(=S)(OC)Oc1nc(Cl)c(Cl)cc1Cl	0.4%	9.3%
C[C@@H]([C@H](O)c1ccc(O)cc1)N1CCC(Cc2ccccc2)CC1	-8.1%	?
CN1C2CCC1CC(OC(=O)C1CCC(C(=O)OC3CC4CCC(C3)N4C)(c3ccccc3)c3ccccc31)C2 (configuration not stated)	?	6.31µM*
COC1[C@@H](O[C@@H]2O[C@H](C)[C@@H](O[C@H]3C[C@@](C)(O)[C@H](OC(=O)CC(C)C)[C@H](C)O3)[C@H](N(C)C)[C@H]2O)[C@@H](CC=O)C[C@@H](C)[C@@H](O)/C=C/C=C/C[C@@H](C)OC(=O)C[C@H]1OC(C)=O (some centres not stated)	9.3%[17.8 µM]	6.8%[17.8 µM]
C#Cc1cccc(Nc2ncnc3cc(OC)c(OC)cc23)c1	-14.7%	7.7%
CC(Cc1ccccc1)NCc1ccccc1Cl (configuration not stated)	-1.8%	2.8%
Nc1cc(N2CCCCC2)nc(N)[n+]1OS(=O)(=O)[O-]	5.4%	13.9%
O=C1NCN(c2ccccc2)C12CCN(CC1COc3ccccc3O1)CC2 (configuration not stated)	1.7%	-1.3%
COc1ccc(C(=O)c2ccc(C)cc2)c(O)c1	-12.8%	25.5%
O=C(c1ccc(Br)o1)N(Cc1ccccc1)Cc1ccccc1	-16.1%	-8.2%
COc1cc2c(Nc3ccc(NC(=O)c4ccccc4)cc3)ncnc2cc1OCCCN1CCOCC1	10.0%	?
C[N+](C)(C)CC(O)CC(=O)[O-] (configuration not stated)	-23.9%	9.2%
CC(=O)O[C@@H]1C(=O)O[C@@H]2[C@H]1OC(=O)[C@@H]2OC(C)=O	-22.8%	-23.9%
COc1ccc2c(c1)OC(C)(C)C(c1ccccc1)C2c1ccc(OCCN2CCCC2)cc1 (configuration not stated)	?	4.47µM*
SMILES	Lassa entry	MARV entry inh
C=CC[C@](C)(O)c1ccccc1	0.75µM*!	-14.9%
C[C@H]1Cc2c(COc3ccccc3)nc3c(c2CO1)CN(C(=O)c1cc(I)ccc1F)CC3	10.6%[8.59 µM]	-25.6%[8.59 µM]
C=CC1CN2CCC1CC2C(O)c1ccnc2ccccc12 (configuration not stated)	33.0%	?
CN1CCN(C2=Nc3ccccc3Sc3ccc(Cl)cc32)CC1	?	25.1µM*
CC/C=C\C/C=C\C/C=C\C/C=C\C/C=C\C/C=C\CCC(=O)O	3.6%	16.2%
N#Cc1ccc2c(c1)C[C@]1(CCCCN3C(=O)c4ccccc4C3=O)Oc3c(c(=O)oc4ccccc34)[C@H]2O1	10.1%[8.59 µM]	?
COc1cc2c(cc1OC)C(=O)C(CC1CCN(Cc3ccccc3)CC1)C2 (configuration not stated)	-17.4%	?
CN(C)c1ccc(-c2cc(NCc3cccnc3)ncn2)cc1	1.6%	45.9%
COc1cc2c3cc1Oc1c(OC)c(OC)cc4c1C(Cc1cccc(c1)Oc1ccc(c(O)c1)CC3N(C)CC2)N(C)CC4 (configuration not stated)	-4.3%	-5.2%
O=c1c(O)cc(C2Oc3cc(O)cc(O)c3CC2O)cc2c(C3Oc4cc(O)cc(O)c4CC3O)cc(O)c(O)c12 (configuration not stated)	5.0%	12.6µM*
CN1CCCC(CC2c3ccccc3Sc3ccccc32)C1 (configuration not stated)	?	7.94µM*
COC(=O)c1ccccc1C(=O)N1CCOc2ccc(CN3CCN(c4ccccn4)CC3)cc2C1	-9.8%	?
CC(=O)OCC(=O)[C@@]1(O)CC[C@H]2[C@@H]3CCC4=CC(=O)CC[C@]4(C)[C@@H]3C(=O)C[C@@]21C	6.9%	6.5%
Cc1cccc(CNc2cc(-c3cccc(C#N)c3)ncn2)c1	-4.5%	12.8%
C[C@@]12CCc3occc3[C@H]1CC[C@@]13C[C@@H](CC[C@H]12)[C@@](O)(CO)C3	6.1%	-0.2%
CNc1ccc2oc(C[C@@H]3OC4(CC[C@@H]3C)O[C@H](C(C)C(=O)c3ccc[nH]3)[C@H](C)C[C@H]4C)nc2c1C(=O)O (some centres not stated)	?	5.62µM*
CN1c2ccccc2[C@@]2(O)C(=O)[C@@]1(C)[C@@H]1C=CCC[C@H]12	3.2%[8.59 µM]	28.8%[8.59 µM]
C=C(C)[C@]12C[C@@H](C)[C@@]34OC(Cc5ccccc5)(O[C@@H]1[C@@H]3C=C(COC(=O)Cc1cc(OC)c(O)cc1I)C[C@]1(O)C(=O)C(C)=C[C@@H]41)O2	20µM*	14.1µM*
CCCCCCCCCCCCSCCOCCO	-13.2%	17.7%
Cc1cc(C)c2c(c1)OC(=O)CC2c1ccccc1C (configuration not stated)	-9.1%	4.4%
CC(NC(C)(C)C)C(=O)c1cccc(Cl)c1 (configuration not stated)	28.5%	3.55µM*!
Cc1cnc(-n2ncc(C(=O)NCC3CCCN(C)C3)c2C)nc1-c1cccs1 (configuration not stated)	-8.1%	-15.7%
COc1ccc(COC(=O)NN=C2C[C@@H](O)[C@@H](O)[C@@H]3[C@H]4C(=O)N(c5ccc(F)cc5F)C(=O)[C@@H]4CC[C@H]23)cc1	1.33µM*	30.1%[8.59 µM]
CC(C)n1cnc2c(NCc3ccccc3)nc(NCCO)nc21	-3.6%	12.3%
CCCCCCCCCCCCCCCCn1cc[n+](Cc2ccccc2)c1C	11.2µM*	7.08µM*
CC[C@H](C)[C@H](NC(=O)[C@H](CC(=O)O)NC(=O)[C@H](CC(N)=O)NC(=O)[C@@H](NC(=O)[C@H](CCCNC(=N)N)NC(=O)[C@@H](NC(=O)[C@@H](NC(=O)[C@@H](NC(=O)[C@@H](NC(=O)[C@H](CCCCN)NC(=O)[C@@H](NC(=O)[C@H](CC(C)C)NC(=O)[C@@H](NC(=O)[C@H](CCCCN)NC(=O)[C@@H](NC(=O)[C@H](CC(=O)O)NC(=O)[C@H](CC(=O)O)NC(=O)[C@H](CCC(N)=O)NC(=O)[C@@H](NC(=O)[C@H](CCCCN)NC(=O)[C@H](CCC(N)=O)NC(=O)[C@@H](NC(=O)[C@@H]1CCCN1C(=O)[C@@H](N)C(C)C)[C@@H](C)CC)C(C)C)[C@@H](C)O)[C@@H](C)O)[C@@H](C)CC)[C@@H](C)O)[C@@H](C)CC)C(C)C)[C@@H](C)O)[C@@H](C)CC)C(=O)N[C@@H](CO)C(=O)N[C@@H](Cc1cnc[nH]1)C(=O)N[C@H](C(=O)N[C@@H](CCC(N)=O)C(=O)N[C@@H](CO)C(=O)N[C@H](C(=O)N[C@@H](CO)C(=O)N[C@@H](CO)C(=O)N[C@@H](CCCCN)C(=O)N[C@@H](CCC(N)=O)C(=O)N[C@@H](CCCCN)C(=O)O)C(C)C)[C@@H](C)O	0.9%	2.2%
Clc1ccccc1-c1nc(N2CCNCC2)c2ccccc2n1	-12.5%	?
Cc1ccc2cc(CN(C(=O)c3ccc4c(c3)OCO4)C3CC3)c(N(C)C)nc2c1	13.2%	-12.3%
